Experimental data from PubChem BioAssay (NCI).
About 83,000 compounds went through this panel and 20% of them were active in at least one assay; those are over-represented in the sample as a whole.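 For each line, cells grew in 96-well plates with the test compound present at a single concentration for 48 hours.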 A number with no mark means an inactive call. Activity calls are given as the source filed them. How the source made its calls: active means growth percent below 10; inactive means the rest.

Each molecule was assayed on HL-60(TB) leukemia (assay: NCI-60 one-dose screen, 48 h (100 = growth as untreated, 0 = no growth, -100 = all killed)). Conditions: 10 µM unless noted.

Row | SMILES | growth
1 | CCSc1cnnc2ccccc12 | 91.5%
2 | COc1cc(C(=O)N2CCN(c3ccccc3OC)CC2)c(N)cc1OCCCN1CCN(c2ccccc2OC)CC1 | 85.3%
3 | Clc1ccc2c(NCCCCNc3nc(N4CCCCC4)nc4ccccc34)ccnc2c1 | -69% (active)
4 | C[C@@H]1CC[C@@H]2[C@@H]1[C@H](OC(=O)/C=C/c1ccccc1)[C@]1(c3ccccc3)C[C@@H](OC(=O)CO)[C@@]2(C)O1 | 105%
5 | CCCCN1CCCC[C@@H]1C(=O)N[C@H](C(=O)N(C)[C@H](CCc1nc(C(=O)N[C@@H](Cc2ccccc2)C[C@H](C)C(=O)OC)cs1)C(C)C)C(C)C | 5.08% (active)
6 | CC(C)NS(=O)(=O)c1cccc(-c2ccc3c4c(n(CCCN(C)C)c(=O)c3c2)-c2ccccc2C4=O)c1 | 65.3%
7 | Nc1nc(Nc2ccccc2SSc2ccccc2Nc2nc(N)nc(C(Cl)(Cl)Cl)n2)nc(C(Cl)(Cl)Cl)n1 | 11.5%
8 | C=C1C(=O)O[C@H]2[C@H]1CC/C(C=Nc1c(N)cc(C(F)(F)F)cc1C(F)(F)F)=C\CC[C@@]1(C)O[C@@H]21 | -24.9% (active)
9 | CO[C@H]1CC(O[C@@H]2/C(C)=C/C[C@@H]3C[C@@H](C[C@]4(CC[C@H](C)[C@@H](C5CCCCC5)O4)O3)OC(=O)[C@@H]3C=C(C)/C(=N/O)[C@H]4OC/C(=C\C=C\[C@@H]2C)[C@]43O)O[C@@H](C)C1O (some centres not stated) | -48.7% (active)
10 | O=C(NNc1nc2cc(F)ccc2n2c(CN3CCOCC3)ccc12)c1ccccc1 | -1.51% (active)
11 | CN1C(=O)C2(NN=C(c3cccc4ccccc34)S2)c2ccccc21 (configuration not stated) | 34.7%
12 | CC1=C[C@H]2c3c(c(O)c(O)c4oc(-c5ccccc5)cc(=O)c34)[C@H](c3cc(O)c(O)c4oc(-c5ccccc5)cc(=O)c34)[C@H]2C(C)(C)C1 | -30.1% (active)
13 | O=C(/C=C/c1cccs1)Nc1ncc(Cc2ccccc2F)s1 | -40.2% (active)
14 | O=C(Nc1ccccc1OC(=O)c1ccccc1)c1ccccc1 | 0.315% (active)
15 | CC(C)(C)OC(=O)N1C/C(=C\c2ccccc2)C(=O)/C(=C/c2ccccc2)C1 | 99.6%
16 | CCCCCc1ccc(S(=O)(=O)Nc2cc(-c3csc(NC(C)=O)n3)ccc2N2CCN(C)CC2)cc1 | -61.7% (active)
17 | CCCOC(=O)Nc1nc2ccc(SCC)cc2s1 | 76.4%
18 | Cc1ccc(NC(=S)NNC(=S)Nc2ccc(C)cc2)cc1 | 44.7%
19 | O=C1Nc2ccc(Br)cc2C12CC(c1ccccc1)=NN2 (configuration not stated) | -4.96% (active)
20 | COc1ccc(Cl)cc1NC(=O)c1c(NC(=O)C(F)(F)C(F)(F)F)sc2c1CCCCC2 | 12.4%
21 | Cc1ccc(S(=O)(=O)N(CC[C@@H]2C[C@H]2c2cc3ccccc3o2)C(=O)NC2CCCCC2)cc1 | 105%
22 | CCn1cc(C(=O)O)c(=O)c2cc(F)c(N3CCN(S(=O)(=O)c4c(C)cc(C)cc4C)CC3)cc21 | 73%
23 | O=C(c1ccccc1)N(C(=O)c1ccccc1)N1CCCC1 | 120%
24 | COc1ccc2nc(-c3ccc(OC)c(OC)c3)cc(-c3nnc(SCC(=O)Nc4ccc(/C(C)=N\O)cc4)n3-c3ccccc3)c2c1 | 26.3%
25 | COc1cc2ccnc(C=O)c2cc1OC | -27.4% (active)
26 | OCCCc1ccccc1 | 99%
27 | CSc1cccc(NC(=O)Nc2nc3c(C)cccc3s2)c1 | 85.8%
